According to PubChem BioAssay (Tox21):
Inconclusive results are not listed. The source made the active and inactive calls. Unless noted, calls follow the shape of the full dose curve.

Experiments:
[1] = Nuclear factor erythroid 2-related factor 2/antioxidant responsive element (Nrf2/ARE) small molecule agonists: qHTS cell viability counter screen in human keratinocytes (AID 1919968; active = well fitted curve in the direction sought with a large enough effect in the repeat runs; an effect the other way counts as inactive or inconclusive; also: nearly all actives have a fitted effect of over 55% in size)
How it was run: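 KeratinoSens cells (HaCaT keratinocytes stably carrying an ARE-luciferase reporter) were seeded at 1,500 cells/well and rested 5 h at 37 C/5% CO2. They were then exposed to compounds in DMSO for 23 h. Viability was read by CellTiter-Fluor fluorescence after 1 h.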

[2] = Nuclear factor erythroid 2-related factor 2/antioxidant responsive element (Nrf2/ARE) small molecule agonists: luciferase reporter gene qHTS assay in human keratinocytes (AID 1919969); also: nearly all actives have a fitted effect of over 35% in size
[3] = target: Gonadotropin-releasing hormone receptor (Homo sapiens) (UniProt P30968); test: Human gonadotropin-releasing hormone receptor (GnRHR) small molecule agonists, calcium flux assay in GnRHR-HEK293 cells (AID 1920063); also: nearly all actives have a fitted effect of over 35% in size
Chain of Gonadotropin-releasing hormone receptor (Homo sapiens) (P30968 whole entry, looked up): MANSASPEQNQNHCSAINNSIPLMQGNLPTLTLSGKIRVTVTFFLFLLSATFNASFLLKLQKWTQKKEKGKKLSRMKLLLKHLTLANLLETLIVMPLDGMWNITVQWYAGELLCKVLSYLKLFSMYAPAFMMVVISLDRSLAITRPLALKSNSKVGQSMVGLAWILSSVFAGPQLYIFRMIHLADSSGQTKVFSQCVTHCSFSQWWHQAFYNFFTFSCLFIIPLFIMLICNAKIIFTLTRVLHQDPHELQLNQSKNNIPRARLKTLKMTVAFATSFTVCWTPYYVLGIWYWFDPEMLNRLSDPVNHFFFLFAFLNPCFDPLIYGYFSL
How it was run: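 HEK293 cells stably expressing human GnRHR were plated 18 h at 37 °C, loaded with calcium dye 1 h at 37 °C, then given compound in agonist mode; fluorescence (Ex/Em 480/540) read kinetically for 3 min at 1 s intervals.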

[4] = target: KiSS-1 receptor (Homo sapiens) (UniProt Q969F8); test: Human kisspeptin (KISS1R) small molecule agonists, calcium flux assay in KISS1R-HEK293 cells (AID 1920064; active = well fitted curve in the direction sought with a large enough effect in the repeat runs; an effect the other way counts as inactive or inconclusive)
Chain of KiSS-1 receptor (Homo sapiens) (Q969F8 whole entry, looked up): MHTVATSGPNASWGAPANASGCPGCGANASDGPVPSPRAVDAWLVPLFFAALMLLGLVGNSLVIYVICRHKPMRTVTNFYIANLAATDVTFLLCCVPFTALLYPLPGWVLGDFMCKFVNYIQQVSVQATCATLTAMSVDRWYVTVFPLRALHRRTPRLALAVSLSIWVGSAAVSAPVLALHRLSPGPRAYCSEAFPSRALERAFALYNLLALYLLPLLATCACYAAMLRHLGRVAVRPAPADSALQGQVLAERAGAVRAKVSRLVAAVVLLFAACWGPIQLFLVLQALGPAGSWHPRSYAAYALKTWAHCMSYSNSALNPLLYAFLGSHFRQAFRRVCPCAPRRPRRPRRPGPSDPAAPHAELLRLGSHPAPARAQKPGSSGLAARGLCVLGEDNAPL
How it was run: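 HEK293 cells stably expressing human KISS1R were plated 18 h at 37 °C, loaded with calcium dye for 1 h at 37 °C, then given compound by pin tool. Fluorescence (Ex/Em 480/540) was read kinetically for 3 min.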

[5] = G protein-coupled receptor (GPCR) small molecule agonists, calcium flux assay: HEK293 wild type cell line counter screen (AID 1920065)
How it was run: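 Cells were plated and cultured 18 h at 37 C/5% CO2, then loaded with calcium dye for 1 h at 37 C. Compounds in DMSO were pin-transferred in agonist mode, and fluorescence (Ex/Em 480/540) was read kinetically for 3 min at 1 s intervals.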

[6] = p53 small molecule agonists, cell-based qHTS assay with human liver microsomes (AID 1963577)
How it was run: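 Fluorescence of the beta-lactamase reporter in p53RE-bla cells, detected with LiveBLAzer substrate (2 h, room temperature, dark), served as the read-out after 16 h compound exposure at 37 C with human liver microsomes and NADPH, each 0.5 mg/mL final.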

[7] = p53 small molecule agonists, cell-based qHTS assay with rat liver microsomes (AID 1963578)
How it was run: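 Cells carrying a p53 response element–beta-lactamase reporter were plated and rested 5 h, then dosed with compound in DMSO plus rat liver microsomes and NADPH, each at 0.5 mg/mL final. After 16 h at 37 C, LiveBLAzer substrate was added for 2 h.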

[8] = p53 small molecule agonists, cell-based qHTS assay with human liver microsomes: qHTS cell viability counter screen (AID 1963579); also: nearly all actives have a fitted effect of over 45% in size
How it was run: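 Cytotoxicity counter screen: p53RE-bla, 4,000 cells/well; 5 h settle, 37 C/5% CO2; cpd + HLM 0.5 mg/mL + NADPH 0.5 mg/mL (final); 16 h, 37 C; CellTiter-Glo, 30 min RT, luminescence.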

[9] = p53 small molecule agonists, cell-based qHTS assay with rat liver microsomes: qHTS cell viability counter screen (AID 1963580); also: nearly all actives have a fitted effect of over 45% in size
How it was run: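 Viability is assessed in parallel with the p53 reporter read: HCT-116 p53RE-bla cells receive compounds plus rat microsomes and NADPH (0.5 mg/mL final apiece), incubate 16 h at 37 C, and then CellTiter-Glo luminescence is recorded.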

[10] = p53 small molecule agonists, cell-based qHTS assay: qHTS cell viability counter screen (AID 1963581); also: nearly all actives have a fitted effect of over 45% in size
How it was run: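 p53RE-bla HCT-116 cells were exposed to compounds for 16 h at 37 C; after the beta-lactamase FRET read in the same wells, CellTiter-Glo was added and luminescence (intracellular ATP) read after 30 min at room temperature.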

[11] = p53 small molecule agonists, cell-based qHTS assay (AID 1963582; active = well fitted activation curve with a large enough effect in the signal ratio in the repeat runs, not every such curve was filed as active; the % refers to the signal ratio)
How it was run: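 p53RE-bla beta-lactamase reporter cells rested 5 h at 37 C/5% CO2, then received compounds in DMSO by pin transfer and were incubated 16 h at 37 C. LiveBLAzer B/G FRET substrate was loaded for 2 h at room temperature before fluorescence reading.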

[12] = target: 5-hydroxytryptamine receptor 2A (Homo sapiens) (UniProt P28223); test: 5-hydroxytryptamine receptor 2A (HTR2A) small molecule antagonists, cell-based qHTS assay (AID 1963586); also: nearly all actives have a fitted effect of over 45% in size
Chain of 5-hydroxytryptamine receptor 2A (Homo sapiens) (P28223 whole entry, looked up): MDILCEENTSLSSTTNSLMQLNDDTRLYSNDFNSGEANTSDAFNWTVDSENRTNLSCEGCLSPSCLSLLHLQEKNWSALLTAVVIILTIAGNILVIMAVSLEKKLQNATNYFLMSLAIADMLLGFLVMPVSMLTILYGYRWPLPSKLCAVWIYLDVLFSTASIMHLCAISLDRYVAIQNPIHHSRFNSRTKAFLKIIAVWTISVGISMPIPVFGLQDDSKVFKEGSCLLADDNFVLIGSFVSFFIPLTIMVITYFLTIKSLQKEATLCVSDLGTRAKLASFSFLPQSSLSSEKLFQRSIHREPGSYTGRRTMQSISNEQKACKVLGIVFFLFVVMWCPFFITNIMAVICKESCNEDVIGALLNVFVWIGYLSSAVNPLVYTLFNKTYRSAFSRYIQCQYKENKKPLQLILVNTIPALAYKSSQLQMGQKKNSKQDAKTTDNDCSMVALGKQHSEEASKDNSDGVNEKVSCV
How it was run: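 Antagonist-mode intracellular calcium assay: DOI (4 nM) added after 5 min compound pre-incubation at room temperature to dye-loaded HTR2A-CHO cells. Fluorescence followed for 3 min, sampled every second.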

[13] = target: 5-hydroxytryptamine receptor 2A (Homo sapiens) (UniProt P28223); test: 5-hydroxytryptamine receptor 2A (HTR2A) small molecule agonists, cell-based qHTS assay (AID 1963587); also: nearly all actives have a fitted effect of over 30% in size
How it was run: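 CHO cells stably expressing human HTR2A, plated 18 h, loaded with calcium dye 1 h at 37 C. Agonist mode: compounds added and intracellular calcium fluorescence recorded kinetically for 2 min at 1 sec intervals.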

[14] = target: Muscarinic acetylcholine receptor M1 (Homo sapiens) (UniProt P11229); test: Cholinergic receptor muscarinic 1 (CHRM1) small molecule antagonists, cell-based qHTS assay (AID 1963588); also: nearly all actives have a fitted effect of over 40% in size
Chain of Muscarinic acetylcholine receptor M1 (Homo sapiens) (P11229 whole entry, looked up): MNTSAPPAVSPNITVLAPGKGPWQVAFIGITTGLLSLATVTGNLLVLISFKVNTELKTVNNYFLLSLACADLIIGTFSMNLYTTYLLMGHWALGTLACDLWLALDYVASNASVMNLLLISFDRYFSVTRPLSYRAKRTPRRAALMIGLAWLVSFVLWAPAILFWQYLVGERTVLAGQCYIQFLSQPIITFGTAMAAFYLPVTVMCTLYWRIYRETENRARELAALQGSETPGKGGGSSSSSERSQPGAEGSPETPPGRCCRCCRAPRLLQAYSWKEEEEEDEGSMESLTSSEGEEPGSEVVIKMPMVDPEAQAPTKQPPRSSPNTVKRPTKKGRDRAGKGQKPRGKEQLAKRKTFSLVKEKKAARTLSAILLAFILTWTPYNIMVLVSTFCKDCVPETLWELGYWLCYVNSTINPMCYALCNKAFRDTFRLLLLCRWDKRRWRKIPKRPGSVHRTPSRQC
How it was run: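 CHRM1-CHO calcium-flux assay, antagonist mode. Cells were seeded 18 h, dye-loaded 1 h at 37 C and given compound for 5 min at RT, then acetylcholine was added at 50nM. FDSS fluorescence was read 3 min; 15 concentrations, three runs.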

[15] = target: Muscarinic acetylcholine receptor M1 (Homo sapiens) (UniProt P11229); test: Cholinergic receptor muscarinic 1 (CHRM1) small molecule agonists, cell-based qHTS assay (AID 1963589); also: nearly all actives have a fitted effect of over 35% in size
How it was run: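 CHO cells stably expressing human CHRM1, seeded 18 h at 37 C/5% CO2, dye-loaded 1 h at 37 C, then given compound in agonist mode; intracellular calcium fluorescence read kinetically at 1 s intervals. Fifteen concentrations, three independent runs.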

[16] = cAMP Responsive Elements (CRE) small molecule agonists, cell-based qHTS assay (AID 1963590)
How it was run: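 CRE-bla HEK 293T cells in DMEM with 10% dialyzed FBS, NEAA, pyruvate and 25 mM HEPES were plated 18 h at 37 C/5% CO2, then exposed to compounds in DMSO for 3 h before LiveBLAzer B/G FRET substrate addition.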

[17] = cAMP Responsive Elements (CRE) small molecule antagonists, cell-based qHTS assay (AID 1963591; active = well fitted inhibition curve with a large enough effect in the signal ratio in the repeat runs, not every such curve was filed as active; the % refers to the signal ratio)
How it was run: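 CRE-bla HEK293T cells were plated 18 h at 37 °C/5% CO2, pinned with compound in DMSO, then stimulated with NKH477 at 0.25 uM final for 3 h. LiveBLAzer B/G FRET substrate was added and plates incubated 2 h at room temperature.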

[18] = target: Beta-2 adrenergic receptor (Homo sapiens) (UniProt P07550); test: Adrenergic beta2 receptor (ADRB2) small molecule antagonists, cell-based qHTS assay (AID 1963592); also: series mostly up to about 92 µM; nearly all actives have a fitted effect of over 50% in size
Chain of Beta-2 adrenergic receptor (Homo sapiens) (P07550 whole entry, looked up): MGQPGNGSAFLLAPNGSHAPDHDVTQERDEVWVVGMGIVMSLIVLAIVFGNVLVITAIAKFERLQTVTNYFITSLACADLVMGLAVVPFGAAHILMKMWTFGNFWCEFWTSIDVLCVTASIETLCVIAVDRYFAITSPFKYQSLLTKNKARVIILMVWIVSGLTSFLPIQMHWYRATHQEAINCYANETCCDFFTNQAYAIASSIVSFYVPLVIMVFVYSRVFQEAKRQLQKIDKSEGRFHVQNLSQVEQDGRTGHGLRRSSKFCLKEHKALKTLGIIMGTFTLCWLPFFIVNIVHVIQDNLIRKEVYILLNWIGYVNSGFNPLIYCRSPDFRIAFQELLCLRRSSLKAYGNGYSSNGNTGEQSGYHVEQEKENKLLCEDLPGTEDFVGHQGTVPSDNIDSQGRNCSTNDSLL
How it was run: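 Cells (CHO, stable ADRB2 overexpression) incubated 18-20hr at 37C; compounds added from DMSO; agonist mix (1nM isoproterenol, 100uM IBMX, 25uM Ro-20-1724) added; 0.5hr RT; d2-cAMP and anti-cAMP-cryptate added; 1hr RT; 665/615 nm read.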

[19] = target: D(2) dopamine receptor (Homo sapiens) (UniProt P14416); test: Dopamine D2 receptor (DRD2) small molecule agonists, cell-based qHTS assay (AID 1963594); also: nearly all actives have a fitted effect of over 35% in size
Chain of D(2) dopamine receptor (Homo sapiens) (P14416 whole entry, looked up): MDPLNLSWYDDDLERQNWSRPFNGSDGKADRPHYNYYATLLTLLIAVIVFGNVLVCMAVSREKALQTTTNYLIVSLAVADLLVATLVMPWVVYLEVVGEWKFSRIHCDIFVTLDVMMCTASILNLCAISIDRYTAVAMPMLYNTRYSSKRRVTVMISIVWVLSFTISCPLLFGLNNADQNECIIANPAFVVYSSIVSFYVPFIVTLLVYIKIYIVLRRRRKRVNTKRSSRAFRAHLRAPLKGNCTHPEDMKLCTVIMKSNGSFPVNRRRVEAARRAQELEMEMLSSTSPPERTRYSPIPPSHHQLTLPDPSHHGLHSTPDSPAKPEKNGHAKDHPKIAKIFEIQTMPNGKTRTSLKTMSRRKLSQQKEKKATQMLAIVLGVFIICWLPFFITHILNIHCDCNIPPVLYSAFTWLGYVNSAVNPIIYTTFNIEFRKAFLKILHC
How it was run: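 HEK293 cells stably expressing human DRD2, pre-treated with PDE inhibitor Ro20-1724 (0.1 mM final) and compound 10 min at room temperature, then stimulated with NKH477 (200nM […]) for 30 min. cAMP read by HTRF (665/620 nm).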

[20] = target: D(2) dopamine receptor (Homo sapiens) (UniProt P14416); test: Dopamine D2 receptor (DRD2) small molecule antagonists, cell-based qHTS assay (AID 1963595; active = well fitted inhibition curve with a large enough effect in the signal ratio in the repeat runs, with a control signal flat; the % refers to the signal ratio)
How it was run: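 Antagonism was scored as restored cAMP in HEK293-DRD2 cells. These cells were stimulated with 200 nM NKH477 and 12 nM quinpirole for 30 min at room temperature, in the presence of 0.1 mM Ro20-1724.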
% is scaled to controls: 0 for no effect and ±100 for the full control effect.

N[C@H](C(=O)O)[C@@H](O)c1ccc(O)c(O)c1
inactive: Potency [1] | Potency [2] | Potency [3] | outcome [4] | outcome [5] | Potency [6] | Potency [7] | Potency [8] | Potency [9] | Potency [10] | Potency [11] | Potency [12] | Potency [13] | Potency [14] | Potency [15] | Potency [16] | Potency [17] | Potency [18] | Potency [19] | Potency [20]

Cc1cccc(C)c1NC(=O)c1ccc(N)cc1
inactive: Potency [1] | Potency [2] | Potency [3] | outcome [4] | outcome [5] | Potency [6] | Potency [7] | Potency [8] | Potency [9] | Potency [10] | Potency [11] | Potency [12] | Potency [13] | Potency [14] | Potency [15] | Potency [16] | Potency [17] | Potency [18] | Potency [19] | Potency [20]

CCOC(=O)c1ccccc1
inactive: Potency [1] | Potency [2] | Potency [3] | outcome [4] | outcome [5] | Potency [6] | Potency [7] | Potency [8] | Potency [9] | Potency [10] | Potency [11] | Potency [12] | Potency [13] | Potency [14] | Potency [15] | Potency [16] | Potency [17] | Potency [18] | Potency [19] | Potency [20]

C=C(C)C(=O)OC1CC(C)CC(C)(C)C1 (configuration not stated)
inactive: Potency [1] | Potency [2] | Potency [3] | outcome [4] | outcome [5] | Potency [6] | Potency [7] | Potency [8] | Potency [9] | Potency [10] | Potency [11] | Potency [12] | Potency [13] | Potency [14] | Potency [15] | Potency [16] | Potency [17] | Potency [18] | Potency [19] | Potency [20]

CCCCCCCCCCCCCC=O
inactive: activity change, negative = cytotoxicity [1] -1.13% [at 8.39 µM] | activity, positive = activation [2] 0.0623% [at 8.39 µM] | activity change [3] -0.408% [at 5.22 µM, stronger effect = higher value] | activation [4] 0.0205% [at 6.97 µM] | activation [5] 0.0655% [at 5.23 µM] | activation [6] 0.781% [at 5.99 µM] | activation [7] -2.08% [at 5.99 µM] | activity change, negative = cytotoxicity [8] -3.87% [at 5.99 µM] | activity change, negative = cytotoxicity [9] 0.418% [at 5.99 µM] | activity change, negative = cytotoxicity [10] -2.03% [at 5.99 µM] | activation [11] 5.85% [at 5.99 µM] | activity, negative = inhibition [12] 4.12% [at 5.62 µM] | activation [13] -1.86% [at 7.02 µM] | activity, negative = inhibition [14] 4.29% [at 5.58 µM] | activation [15] 0.649% [at 6.97 µM] | activation [16] -0.0207% [at 8.39 µM] | activity change, negative = inhibition [17] 0.604% [at 8.39 µM] | activity change, negative = inhibition [18] 0.833% [at 8.39 µM] | activity change, negative = inhibition [20] 7.61% [at 8.38 µM]

CC(=O)NC(=O)c1ccccc1O
inactive: Potency [1] | Potency [2] | Potency [3] | outcome [4] | outcome [5] | Potency [6] | Potency [7] | Potency [8] | Potency [9] | Potency [10] | Potency [11] | Potency [12] | Potency [13] | Potency [14] | Potency [15] | Potency [16] | Potency [17] | Potency [18] | Potency [20]

OCCC(F)(F)C(F)(F)C(F)(F)C(F)(F)C(F)(F)C(F)(F)C(F)(F)C(F)(F)F
inactive: Potency [1] | Potency [2] | Potency [3] | outcome [4] | outcome [5] | Potency [6] | Potency [7] | Potency [8] | Potency [9] | Potency [10] | Potency [11] | Potency [12] | Potency [13] | Potency [14] | Potency [15] | Potency [16] | Potency [17] | Potency [18] | Potency [20]
